Results published in PubChem BioAssay AID651744 (Broad Institute, 2012).
About 3,100 (55%) of roughly 5,600 compounds were called active. Roughly 3% stayed inconclusive and do not appear here.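 How the source made its calls: active means mean loss of cell viability signal at or above a set limit, and enough replicates individually reaching it; inconclusive means meets only the mean limit or only the replicate share; inactive means meets neither condition.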 The set was probably picked from earlier hits. Only a sample is shown.

Experiment: NIH/3T3 fibroblast cytotoxicity, confirmation, cytotoxicity control, cell-based, cherry-pick, single point, set 2 (AID 651744);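 further: 0% = median of neutral control wells and 100% = median of positive control wells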
Details: NIH/3T3 viability, CellTiter-Glo ATP luminescence, 90 h; at 24.9 µM; active compounds read high

Row | SMILES | inhibition
1 | CNC[C@H]1OCCCC[C@H](C)Oc2ccc(NC(=O)Nc3c(C)noc3C)cc2C(=O)N([C@H](C)CO)C[C@H]1C | 11.5% (inactive)
2 | Cc1ccc(S(=O)(=O)Nc2ccc3c(c2)C(=O)N([C@H](C)CO)C[C@H](C)[C@H](CN(C)C(=O)Nc2ccc(F)cc2)OCCCC[C@H](C)O3)cc1 | 1.65% (inactive)
3 | COc1ccc(NC(=O)Nc2ccc3c(c2)C(=O)N([C@H](C)CO)C[C@H](C)[C@H](CN(C)S(=O)(=O)c2ccc(Cl)cc2)OCCCC[C@H](C)O3)cc1 | 3.56% (inactive)
4 | C[C@H]1CCCCO[C@@H](CN(C)S(=O)(=O)c2cccs2)[C@@H](C)CN([C@@H](C)CO)C(=O)c2cc(NS(=O)(=O)c3ccc(Cl)cc3)ccc2O1 | 11.8% (inactive)
5 | O=C(C1CCCC1)N1CCCCN2[C@@H](CO)[C@H](c3ccc(-c4cccc(F)c4)cc3)[C@@H]2C1 | 105% (active)
6 | CC(=O)N1CC[C@@H]2[C@H](CO)Nc3ccc(C#Cc4ccccc4F)cc3[C@@H]21 | 33.2% (active)
7 | C[C@H](CO)N1C[C@H](C)[C@@H](CN(C)C(=O)Nc2cc(F)ccc2F)Oc2cc(C#CC3CC3)ccc2S1(=O)=O | 55.6% (active)
8 | CCCC#Cc1ccc2c(c1)O[C@@H](CN(C)C(=O)c1ccccc1F)[C@H](C)CN([C@H](C)CO)S2(=O)=O | 24.6% (inactive)
9 | C[C@@H]1CN([C@H](C)CO)C(=O)CCCn2nncc2CO[C@@H]1CN(C)Cc1ccc(C(=O)Nc2ccccc2N)cc1 | 9.3% (inactive)
10 | CN1c2ccc(-c3ccccc3)cc2[C@@H]2[C@@H](CCN2C(=O)c2ccncc2)[C@@H]1CO | 18.7% (inactive)
11 | C[C@H]1CN([C@@H](C)CO)C(=O)Cc2cc(NC(=O)Cc3cn(C)c4ccccc34)ccc2O[C@@H]1CN(C)Cc1ccc(C(F)(F)F)cc1 | 69.9% (active)
12 | COc1ccc(S(=O)(=O)N2CCCCN3[C@H](C2)[C@H](c2ccc(C#CCC(C)C)cc2)[C@@H]3CO)cc1 | 64.2% (active)
13 | C[C@H]1CCCCO[C@H](CN(C)Cc2ccc(C(F)(F)F)cc2)[C@@H](C)CN([C@@H](C)CO)C(=O)c2cc(NC(=O)C3CCCCC3)ccc2O1 | 25.9% (active)
14 | C[C@@H]1CN([C@H](C)CO)C(=O)Cc2cc(NC(=O)c3ccncc3)ccc2O[C@H]1CN(C)Cc1ccc(-c2ccccc2)cc1 | 102% (active)
15 | CCN(C[C@H]1[C@H](c2ccccc2)[C@H](CO)N1C(=O)C1CC1)C(=O)NC1CCCC1 | 4.07% (inactive)
16 | O=C(Nc1ccc2c(c1)[C@@H]1C[C@H](CC(=O)N3CCOCC3)O[C@@H](CO)[C@@H]1O2)c1ccc2c(c1)OCO2 | 4.7% (inactive)
17 | C[C@@H]1CN([C@H](C)CO)C(=O)c2cc(-c3cncnc3)cnc2O[C@H]1CN(C)C(=O)Nc1ccc2c(c1)OCO2 | 2.69% (inactive)
18 | CCC(=O)N(C)C[C@@H]1Oc2cc(C#CCN(C)C)ccc2S(=O)(=O)N([C@H](C)CO)C[C@H]1C | 5.45% (inactive)
19 | COc1ccc(S(=O)(=O)Nc2ccc3c(c2)C(=O)N([C@@H](C)CO)C[C@H](C)[C@H](CN(C)Cc2ccc(C(F)(F)F)cc2)O3)cc1 | 35.2% (active)
20 | COc1ccc(C#Cc2cnc3c(c2)C(=O)N([C@@H](C)CO)C[C@H](C)[C@@H](CN(C)C(C)=O)O3)cc1 | 45.4% (active)
21 | CCC(=O)N1CCCCN2[C@H](C1)[C@@H](c1ccc(/C=C/c3ccccc3)cc1)[C@@H]2CO | 103% (active)
22 | O=C(Nc1ccc(-c2ccccc2)cc1)[C@H]1[C@H](CO)[C@H]2Cn3c(cccc3=O)[C@H]2N1CC1CC1 | 59.4% (active)

Row | SMILES | inhibition
23 | C[C@@H]1CN([C@@H](C)CO)C(=O)Cc2cc(NC(=O)C3CCCCC3)ccc2O[C@@H]1CN(C)Cc1ccc(C(=O)Nc2ccccc2N)cc1 | 59.4% (active)
24 | COc1ccc(NC(=O)Nc2ccc3c(c2)C(=O)N([C@H](C)CO)C[C@@H](C)[C@H](CN(C)Cc2ccc(Cl)c(Cl)c2)OCCCC[C@@H](C)O3)cc1 | -0.512% (inactive)
25 | C[C@H](CO)N1C[C@H](C)[C@H](CN(C)S(=O)(=O)c2cccc(F)c2)Oc2ncc(/C=C/c3ccccc3)cc2C1=O | 76% (active)
26 | CCc1cnc(N2[C@H](C#N)[C@H](c3ccc(C4=CCCC4)cc3)[C@@H]2CO)s1 | 7.03% (inactive)
27 | O=C(c1cnccn1)N1CC[C@@H]2[C@H](CO)Nc3ccc(-c4cccc(F)c4)cc3[C@@H]21 | 42.7% (active)
28 | C[C@H](CO)N1C[C@H](C)[C@H](CN(C)C(=O)Nc2cccc3ccccc23)Oc2ncc(C#Cc3ccccc3)cc2C1=O | 105% (active)
29 | Cc1cccc(-c2ccc([C@@H]3[C@H](CO)N4CCCCN(C(=O)c5ccc6c(c5)OCO6)C[C@@H]34)cc2)c1 | 105% (active)
30 | Cc1ccccc1-c1ccc([C@@H]2[C@H](CO)N3CCCCN(S(=O)(=O)c4ccc(F)cc4)C[C@@H]23)cc1 | 102% (active)
31 | C[C@H](O)C#Cc1ccc([C@H]2[C@H]3CN(S(=O)(=O)Cc4ccccc4)CCCCN3[C@H]2CO)cc1 | 30.3% (active)
32 | CCCC#Cc1ccc([C@H]2[C@H](CO)N3CCCCN(C(=O)c4ccc5c(c4)OCO5)C[C@@H]23)cc1 | 85.9% (active)
33 | N#Cc1cccc(-c2ccc([C@H]3[C@H](CO)N4CCCCN(C(=O)Nc5cccc(F)c5)C[C@@H]34)cc2)c1 | 105% (active)
34 | C[C@H](CO)N1C[C@H](C)[C@H](CN(C)Cc2cccnc2)Oc2cc(C#CC3CCCC3)ccc2S1(=O)=O | 104% (active)
35 | COc1cccc(S(=O)(=O)N2C[C@@H](O)COC[C@@H]3O[C@H](CC(=O)Nc4ccccc4)CC[C@H]32)c1 | 26.4% (inactive)
36 | CCCN(C)C[C@@H]1Oc2cc(C#Cc3ccc(F)cc3)ccc2S(=O)(=O)N([C@H](C)CO)C[C@H]1C | 105% (active)
37 | C[C@@H]1CN([C@@H](C)CO)C(=O)c2cc(NC(=O)Nc3ccc4c(c3)OCO4)ccc2O[C@@H]1CN(C)Cc1ccc(Oc2ccccc2)cc1 | 103% (active)
38 | COc1ccc(C#Cc2ccc([C@@H]3[C@@H](CO)N4CCCCN(C(=O)c5ccncc5)C[C@@H]34)cc2)cc1 | 97.5% (active)
39 | C[C@H](CO)N1C[C@H](C)[C@H](CN(C)C(=O)C2CCCCC2)Oc2ncc(C#Cc3cccc(F)c3)cc2C1=O | 92.3% (active)
40 | Cc1ccc(S(=O)(=O)N2C[C@@H](O)COC[C@@H]3O[C@H](CC(=O)NCc4ccc(Cl)c(Cl)c4)CC[C@H]32)cc1 | 8.83% (inactive)
41 | C[C@@H]1CCCCO[C@@H](CN(C)S(=O)(=O)c2ccc(Cl)cc2)[C@H](C)CN([C@@H](C)CO)C(=O)c2cc(NC(=O)Cc3ccccc3)ccc2O1 | 12.4% (inactive)
42 | OC[C@@H]1[C@H](c2ccc(C#Cc3ccccc3)cc2)[C@@H]2CN(Cc3cncnc3)CCCCN12 | 104% (active)
43 | C[C@H]1CCCCO[C@H](CN(C)Cc2ccccc2)[C@@H](C)CN([C@@H](C)CO)C(=O)c2cc(NC(=O)NC3CCCCC3)ccc2O1 | 102% (active)
